The subject of experiment [1] is XIP peptide (Xip251-270) binding. Put plainly: XIP fragment 251-270 binding compounds – biochemical, small-molecule microarray, fluorescence 635/667 nm, 0.1 µg/mL protein, primary screen (AID 1182). As to conditions: fluorescent protein binding, 635 nm, higher = more signal, called active from +8 up or from −8 down.
Experiment [2] has as its system XIP peptide (Xip251-270). The experiment in a line: compounds binding XIP fragment 251-270 – biochemical, small-molecule microarray, fluorescence 635/667 nm, 0.5 µg/mL protein, primary screen (AID 1183). The settings on record: fluorescence 635 nm, higher = more signal.
Experiment [3] can be described thus: blood-stage malaria parasite viability loss – strain 3D7, DAPI fluorescence, 100 nL, primary screen (AID 1184).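 Note: parasites grown inside human red blood cells in medium with human serum.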 The settings on record: P. falciparum 3D7 growth, 3 d, higher = more signal.
The target in experiment [4] is Homeobox protein Hox-A13 (Mus musculus) (UniProt Q62424). The experiment in a line: disruptors of Hoxa13 oligonucleotide interaction – biochemical, fluorescence polarization, labeled oligonucleotide, primary screen (AID 1185). The settings on record: Hoxa13:DNA binding, 15 min, higher = more signal, called active from +8 up or from −8 down.
Homeobox protein Hox-A13 (Mus musculus), sequence (Q62424 whole entry, looked up): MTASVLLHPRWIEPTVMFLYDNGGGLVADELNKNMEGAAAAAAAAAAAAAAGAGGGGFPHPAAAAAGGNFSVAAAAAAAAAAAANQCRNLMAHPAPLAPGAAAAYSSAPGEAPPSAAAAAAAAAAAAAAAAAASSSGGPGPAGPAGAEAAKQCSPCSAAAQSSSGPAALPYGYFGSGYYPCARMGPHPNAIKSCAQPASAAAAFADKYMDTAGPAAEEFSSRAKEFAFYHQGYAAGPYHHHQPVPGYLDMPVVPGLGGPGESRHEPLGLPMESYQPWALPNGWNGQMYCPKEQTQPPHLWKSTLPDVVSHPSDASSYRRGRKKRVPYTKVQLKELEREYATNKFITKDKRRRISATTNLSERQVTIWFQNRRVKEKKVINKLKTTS
The nature of experiment [5]: blockers of DNA damage checkpoint Chk1 activation – imaging, HeLa, hydroxyurea, phospho-Chk1 antibody, percent positive cells, primary screen (AID 1186). As to conditions: hydroxyurea-induced phospho-Chk1 immunofluorescence imaging, higher = more signal.
The nature of experiment [6]: blockers of DNA damage checkpoint Chk1 activation – imaging, HeLa, hydroxyurea, phospho-Chk1 nuclear intensity, primary screen (AID 1187). As to conditions: hydroxyurea-induced phospho-Chk1 immunofluorescence imaging, higher = more signal.

Among the data in PubChem BioAssay are composite z-score and z-score values, retold here.

Active and inactive are the calls of the source. Unless noted, the rule behind the calls is not given here.

For the molecule `CCCC/C=C/[C@H]([C@@H](O)Cc1ccccc1)N(CC#Cc1ccccc1)Cc1ccccc1Br`, the composite z-score in experiment [1] is 0.227 (inactive); in experiment [2], -1.26. In addition, the z-score in experiment [3] was -0.972; in experiment [4], 0.453 (inactive); in experiment [5] it was -0.138 (inactive); in experiment [6], -0.0836 (inactive).

With `COCC(=C=CC[C@H](O)c1ccc(OCCO)cc1)C[C@H](O)c1ccccn1`, the composite z-score in experiment [1] was 0.495 (inactive); in experiment [2] it was -0.246. Further, the z-score in experiment [3] is -1.14; in experiment [4], -5.63 (inactive); in experiment [5] it was -0.215 (inactive); in experiment [6], -0.0412 (inactive).

For the molecule `COc1cc2c(cc1OC)CN(C(=O)[C@H]1[C@@H]3C(=O)O[C@@H](c4ccccc4)[C@@H](c4ccccc4)N3[C@@H](c3ccccc3OCCO)[C@]13C(=O)Nc1ccc(C#CC4(O)CCCCCC4)cc13)CC2`, the composite z-score in experiment [1] was 1.62 (inactive); in experiment [2], 0.837. The z-score in experiment [3] was -2.14; in experiment [4], 1.74 (inactive); in experiment [5] it was -0.0766 (inactive); in experiment [6], 0.196 (inactive).

For `CC(=O)NCCCC[C@@H]1NC(=O)[C@H]2C[C@@H](C(=O)NCCCCCCN(C)C)[C@@H](c3ccc(O)cc3)N2C1=O`, the figures for the composite z-score in experiment [1] and in experiment [2] were 1.76 (inactive) and 0.832, respectively. In addition, the z-score in experiment [3] was -1.01; in experiment [4], -1.9 (inactive); in experiment [5] it was 0.0655 (inactive); in experiment [6] it was 0.0377 (inactive).

In the case of `C=CCOC(=O)[C@@H]1[C@H]2C(=O)O[C@H](c3ccccc3)[C@H](c3ccccc3)N2[C@H](c2ccc(OCCOC(=O)[C@H]3C[C@H]4C(=O)N[C@@H](CCCCNC(C)=O)C(=O)N4[C@H]3c3ccc(O)cc3)cc2)[C@@]12C(=O)Nc1ccc(I)cc12`, the values for the composite z-score in experiment [1] and in experiment [2] were 0.393 (inactive) and 0.566, respectively. Moreover, the z-score was -1.78 in experiment [3], 0.32 (inactive) in experiment [4], 0.293 (inactive) in experiment [5] and -0.568 (inactive) in experiment [6].

Consider `N#Cc1ccc(NN2C(C(O)c3ccc(I)cc3)C=CC3C(=O)N(c4ccccc4)C(=O)C32)cc1` (configuration not stated), for which the composite z-score in experiment [1] is 0.816 (inactive); in experiment [2], 0.464. In addition, the z-score in experiment [3] was 0.175; in experiment [4] it was -1.01 (inactive); in experiment [5] it was -0.308 (inactive); in experiment [6], 0.145 (inactive).

In the case of `Cc1ccc(N2C(=O)c3ccccc3[C@@H](C(=O)NCC(F)(F)F)[C@@H]2c2ccc(CO)cc2)nc1`, the composite z-score in experiment [1] is -0.118 (inactive); in experiment [2], -0.138. Moreover, the z-score is -0.0188 in experiment [3], -0.71 (inactive) in experiment [4], -0.0128 (inactive) in experiment [5] and 0.171 (inactive) in experiment [6].

For the molecule `COc1ccc([Si](C)(C)[C@H]2[C@H](CCO)O[C@@]3(C(=O)N(Cc4ccc(N5CCCCC5=O)cc4)c4ccccc43)[C@@H]2C)cc1`, the composite z-score in experiment [1] was 0.125 (inactive); in experiment [2], 0.81. Moreover, the z-score in experiment [3] was -1.39; in experiment [4], -4.54 (inactive); in experiment [5] it was -0.688 (inactive); in experiment [6], -0.167 (inactive).

As for `C=CCC(OC(C)=O)[C@@H]1[C@@H](N(Cc2ccc(-c3ccccc3)cc2)C(=O)c2ccc(C)cc2)c2cc(OCCCO)ccc2N1C(=O)c1ccc(-c2ccccc2)cc1` (some centres not stated), the composite z-score in experiment [1] was -0.0684 (inactive); in experiment [2] it was -0.322. The z-score is -2.66 in experiment [3], -1.35 (inactive) in experiment [4], 0.0807 (inactive) in experiment [5] and 0.582 (inactive) in experiment [6].

Regarding `COc1ccc(C(O)C2C=CC3C(=O)N(C)C(=O)C3N2N2CCCCC2)cc1OCc1ccccc1` (configuration not stated), the composite z-score was -0.001 (inactive) in experiment [1] and 0.582 in experiment [2]. In addition, the z-score in experiment [3] is -0.303; in experiment [4], -4.76 (inactive); in experiment [5], 0.245 (inactive); in experiment [6] it was -0.0779 (inactive).

As to `COCCCNC(=O)[C@@H]1c2ccccc2C(=O)N(CC23CC4CC(CC(C4)C2)C3)[C@H]1c1ccc(CO)cc1`, the composite z-score in experiment [1] was 0.428 (inactive); in experiment [2] it was -0.518. For the same molecule, the z-score was -1.95 in experiment [3], -4.65 (inactive) in experiment [4], -0.546 (inactive) in experiment [5] and -0.786 (inactive) in experiment [6].

Take `O=C(NCc1ccccc1)[C@@]1(Cc2ccccc2)COC(c2ccc(OCCCO)cc2)=N1`: the composite z-score was 0.489 (inactive) in experiment [1] and 0.75 in experiment [2]. The z-score in experiment [3] is -2.15; in experiment [4], -4.9 (inactive); in experiment [5] it was -0.583 (inactive); in experiment [6] it was -0.649 (inactive).

On to `O=C1O[C@H](c2ccccc2)[C@H](c2ccccc2)N2[C@H]1[C@@H](C(=O)NC[C@H](O)c1ccccc1)[C@]1(C(=O)Nc3ccc(C#CC4(O)CCCCCC4)cc31)[C@H]2c1ccc(OCCO)cc1`, for which the composite z-score in experiment [1] was -0.342 (inactive); in experiment [2] it was 0.799. Further, the z-score in experiment [3] was -1.45; in experiment [4] it was 0.199 (inactive); in experiment [5] it was -0.309 (inactive); in experiment [6], -0.412 (inactive).

Take `[N-]=[N+]=NCc1ccccc1C[C@@]1(C(=O)O)N=C(c2ccc(OCCCO)cc2)O[C@@H]1c1ccccc1N=[N+]=[N-]`: the results for the composite z-score in experiment [1] and in experiment [2] were -0.321 (inactive) and 0.908, respectively. For the same molecule, the z-score is -2.15 in experiment [3], -4.16 (inactive) in experiment [4], -1.08 (inactive) in experiment [5] and -0.884 (inactive) in experiment [6].

Regarding `CO[C@H]1O[C@H](CO)[C@@H](OC(=O)CCc2ccccc2)[C@@H]2OC(=O)[C@H](Cc3cccc(Br)c3)C/C=C/C[C@@H](Cc3cccc(Br)c3)C(=O)O[C@@H]12`, the composite z-score in experiment [1] is 0.0304 (inactive); in experiment [2], -0.107. Besides, the z-score in experiment [3] was -1.84; in experiment [4], -2.42 (inactive); in experiment [5] it was -0.962 (inactive); in experiment [6], -1.1 (inactive).

`CO[C@]12C=C(Br)[C@@H](C[C@@H]1c1ccccc1)[C@@]1(CO1)C2=O`: the values for the composite z-score in experiment [1] and in experiment [2] were 0.484 (inactive) and 0.521, respectively. Moreover, the z-score in experiment [3] is -1.03; in experiment [4], -0.507 (inactive); in experiment [5] it was -0.655 (inactive); in experiment [6], -0.337 (inactive).

As to `COc1ccc([Si](C)(C)[C@H]2[C@H](CC(=O)N3Cc4ccccc4C[C@H]3CO)O[C@@]3(C(=O)N(Cc4cccc(N5CCOC5=O)c4)c4ccccc43)[C@@H]2C)cc1`, the values for the composite z-score in experiment [1] and in experiment [2] were 0.873 (inactive) and 0.625, respectively. Further, the z-score in experiment [3] is -1.55; in experiment [4], -3.02 (inactive); in experiment [5], -0.958 (inactive); in experiment [6] it was -0.191 (inactive).
